HCV inh: inhibitors of hepatitis C virus infection; Huh7.5.1 HCVcc-Cre infection, luciferase reporter, 44 h; Potency, µM (series often up to 41.8 µM), for inactives: top-dose activity change, negative = inhibition, hits mostly inhibitors; 340,000 tested, 3.4% active; AID 651820; further: potency means the concentration at half of the fitted maximal effect; on the % scale 0 is the no-effect control and ±100 the full control effect
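Infectious HCVcc-Cre (~0.5 moi) was added to cells just after compound, with cells seeded 4 h earlier at 1,000 per well. Luciferase activity after 44 h culture reported infection; substrate was incubated 15 min at room temperature before reading.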
Pf growth 48h: inhibits P. falciparum growth in the first generation, 48 h. P. falciparum luciferase growth in erythrocytes, 48 h. Potency, µM (doses to about 28.7 µM), without a hit: at the top dose activity change, negative = inhibition, actives largely listed as inhibitors. 310,000 tested, 5.9% active; further: potency means the concentration at half of the fitted maximal effect; on the % scale 0 is the no-effect control and ±100 the full control effect
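Compounds are pin-transferred into medium, infected erythrocytes (2% hematocrit, 0.1% parasitemia final) are added, and plates sit one parasite generation at 37 C in 5% CO2. Detection reagent is then added and luminescence measured.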
Pf growth 96h: P. falciparum growth inhibition at 96 hours. Potency, µM (titrated, usually from 28.7 µM), without a hit: at the highest dose activity change, negative = inhibition, most hits filed as inhibitors. 320,000 tested, 6.9% active. P. falciparum luciferase reporter growth, 96 h. AID 504834; further: potency means the concentration at half of the fitted maximal effect; on the % scale 0 is the no-effect control and ±100 the full control effect
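Erythrocytes infected with luciferase-expressing P. falciparum were dispensed at 2% hematocrit and 0.05% parasitemia (final), then incubated with compounds 96 hours at 37 C in 5% CO2. Luminescence after detection reagent addition reported growth.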
Sm TGR inh: inhibitors of Schistosoma mansoni thioredoxin glutathione reductase. Q962Y6. purified TGR, DTNB reduction, TNB absorbance 405 nm. Potency, µM (doses to about 114 µM), without a hit: top-dose activity change, negative = inhibition, actives largely listed as inhibitors. 360,000 tested, 3% active; further: potency means the concentration at half of the fitted maximal effect; on the % scale 0 is the no-effect control and ±100 the full control effect; nearly all actives have a fitted effect of over 60% in size
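Kinetic colorimetric format: TGR-catalysed, NADPH-driven DTNB reduction monitored via TNB absorbance. Enzyme dispensed at 20 nM; compound exposure 15 min at room temperature before reaction start.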
HCMV antiviral: blocks human cytomegalovirus replication. HFF cells, HCMV-luciferase reporter, 72 h; hits give low values. activity change, negative = inhibition, % at 57.5 µM. 410,000 tested, 4.5% active. AID 1259415; in the data active means activity change below about -60%; inconclusive means no clear call, values can overlap the other calls; inactive means above about -39%; further: on the % scale 0 is the no-effect control and ±100 the full control effect
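Human foreskin fibroblasts infected with luciferase-reporter HCMV at MOI 1 PFU/cell, compounds at two doses. Luciferase measured 72 h post infection; normalized to buffer-only basal and Salinomycin (10uM) controls.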
SARS PLpro yeast: SARS-CoV PLP inhibition in yeast | S. cerevisiae expressing SARS-CoV PLpro, growth rescue | Potency, µM (doses to about 32.9 µM), for inactives: at the top dose activity, positive = growth rescue, most hits filed as activators | 330,000 tested, 0.19% active | AID 485353; calls by dose curve; further: potency means the concentration at half of the fitted maximal effect; 0% is about no effect; nearly all actives have a fitted effect of over 55% in size
Starred values were filed as active, the others as inactive. Most compounds without a hit are left out; they make up all but 15% or so of the library. Unless noted, the call rests on the fitted dose curve; in most records, active means well fitted curve in the direction sought with a large enough effect; inconclusive means small, poorly fitted or top-dose-only effect, or another doubt; inactive means no such curve, though single readings can be large; an effect the other way counts as inactive or inconclusive.

For COc1ccc(C(=O)N2CCc3cc4c(cc3C2C)OCCCO4)cc1 (centres undefined) the results were HCV inh 1.6µM*, Pf growth 48h inconclusive, Pf growth 96h 13µM*, Sm TGR inh -17%, HCMV antiviral -8 and SARS PLpro yeast 3%.
CC(C)(C)C(=O)Nc1ccc(C(=O)NNC(=O)Cc2ccccc2)cc1 was read as HCV inh 7%, Pf growth 48h 21%, Pf growth 96h 2.9µM*, Sm TGR inh 1%, HCMV antiviral 44 and SARS PLpro yeast 7%.
CC(=O)c1ccc(N2CCN(S(=O)(=O)c3cc(-c4cc(C)no4)ccc3C(C)C)CC2)cc1 was read as HCV inh -25%, Pf growth 48h 10µM*, Pf growth 96h inconclusive, Sm TGR inh 5%, HCMV antiviral inconclusive and SARS PLpro yeast -3%.
Screening Cc1ccc[n+](CC(=O)c2ccc(Cl)cc2)c1 returned HCV inh 2%, Pf growth 48h 4%, Pf growth 96h 0.83µM*, Sm TGR inh 6%, HCMV antiviral 10 and SARS PLpro yeast 5%.
`Cn1cc([N+](=O)[O-])c(C(=O)Nc2ccc(C3CCCCC3)cc2)n1` gave HCV inh inconclusive, Pf growth 48h 33%, Pf growth 96h 14%, Sm TGR inh 15%, HCMV antiviral -100* and SARS PLpro yeast -5%.
CCOC(=O)c1nn(-c2ccccc2)c(=O)c(C#N)c1C was read as HCV inh 20%, Pf growth 96h 15µM*, Sm TGR inh 0%, HCMV antiviral 4 and SARS PLpro yeast 6%.
Screening Cc1cccc(NC(=O)c2sc3nc(N)c(C#N)cc3c2N)c1 returned HCV inh 6%, Pf growth 48h inconclusive, Pf growth 96h inconclusive, Sm TGR inh -11%, HCMV antiviral 82 and SARS PLpro yeast 24%.
`N#C/C(=C\c1ccccc1[N+](=O)[O-])C(=O)NC1CCCCC1` gave HCV inh -6%, Pf growth 48h inconclusive, Pf growth 96h inconclusive, Sm TGR inh 0%, HCMV antiviral 83 and SARS PLpro yeast -23%.
O=C(NNC1CC(=O)N(c2ccccc2)C1=O)c1cccnc1 (centres undefined) was read as HCV inh 17%, Pf growth 48h 1%, Pf growth 96h 38%, Sm TGR inh 1%, HCMV antiviral 48 and SARS PLpro yeast 2%.
CCOc1ccc(NC(=O)CN(C)C(=O)/C=C/c2ccco2)cc1OCC was read as HCV inh -15%, Pf growth 48h -1%, Pf growth 96h -4%, Sm TGR inh inconclusive, HCMV antiviral -22 and SARS PLpro yeast -8%.
`Cc1c([N+](=O)[O-])cc(C(=O)N2CCOCC2)cc1[N+](=O)[O-]` gave HCV inh 3%, Pf growth 48h inconclusive, Pf growth 96h inconclusive, Sm TGR inh -14%, HCMV antiviral 0 and SARS PLpro yeast 15%.
Screening O=C(NCC(c1ccc(Cl)cc1)N1CCCCC1)c1ccccc1 (centres undefined) returned Sm TGR inh -6% and HCMV antiviral -13.
For c1ccc(CCCNc2ncccn2)cc1 the results were HCV inh 9%, Pf growth 48h 69%, Pf growth 96h 3.3µM*, Sm TGR inh 0%, HCMV antiviral -30 and SARS PLpro yeast -17%.
`COc1ccccc1Cn1c(=S)[nH]c2cc(C(=O)NCCCN3CCOCC3)ccc2c1=O` gave HCV inh inconclusive, Pf growth 48h inconclusive, Pf growth 96h 16%, Sm TGR inh 0%, HCMV antiviral -34 and SARS PLpro yeast -4%.
Screening Cc1cccn2c(=O)c3cc(C(=O)NCc4ccco4)c(=N)n(CCOCCO)c3nc12 returned HCV inh -11%, Pf growth 48h 1.5µM*, Pf growth 96h inconclusive, Sm TGR inh -2% and SARS PLpro yeast 2%.
Screening COc1ccccc1NC(=O)c1cc2c([nH]c1=O)CC(C)(C)CC2=O returned Sm TGR inh 0% and HCMV antiviral 9.
COc1ccc(OC)c(S(=O)(=O)N(C(C)=O)c2ccc3oc(=O)sc3c2)c1 was read as HCV inh 15%, Pf growth 48h 18%, Pf growth 96h inconclusive, Sm TGR inh 6%, HCMV antiviral -19 and SARS PLpro yeast 4%.
For Cc1ccc(-n2c(SCC(=O)NC3CCS(=O)(=O)C3)nc3ccccc3c2=O)cc1 (centres undefined) the results were HCV inh -9%, Pf growth 48h 56%, Pf growth 96h -14%, Sm TGR inh 10%, HCMV antiviral -10 and SARS PLpro yeast -6%.
For COc1ccc(OC)c(CNc2ccc([N+](=O)[O-])cc2C)c1 the results were HCV inh -21%, Pf growth 48h inconclusive, Pf growth 96h 45%, Sm TGR inh 3%, HCMV antiviral -91* and SARS PLpro yeast -9%.
For CC(=O)c1ccc(-c2cnc3c(NC=O)cc(-c4ccccc4Oc4ccccc4)cn23)cc1 the results were HCMV antiviral -23.
Screening Cc1cc(C)c(NC(=O)C2CCCN2C)c(C)c1 (centres undefined) returned HCV inh 14%, Pf growth 48h 39%, Pf growth 96h 8.3µM*, Sm TGR inh -11%, HCMV antiviral -16 and SARS PLpro yeast 5%.
For COc1cc(C(=O)c2ccc3c(c2)OCO3)cc(OC)c1OC the results were HCV inh -11% and HCMV antiviral -83*.
For Cn1cc(S(=O)(=O)Nc2ccc(F)c(Cl)c2)c(=O)n(C)c1=O the results were HCV inh 9%, Pf growth 48h 2%, Pf growth 96h 41%, Sm TGR inh -12%, HCMV antiviral -37 and SARS PLpro yeast -4%.
CN1C(=O)C(=Cc2ccccc2OCc2ccc(Cl)cc2)C(=O)N(C)C1=O was read as HCV inh 11%, Pf growth 48h 29%, Pf growth 96h 1µM*, Sm TGR inh inconclusive, HCMV antiviral inconclusive and SARS PLpro yeast -5%.
O=C(NN=C1c2ccccc2-c2ccccc21)c1ccccc1Br was read as HCV inh inconclusive, Pf growth 48h 10%, Pf growth 96h 37%, Sm TGR inh 4%, HCMV antiviral -21 and SARS PLpro yeast -5%.
For CCOC(=O)c1cc2c(=O)n3ccccc3nc2n(Cc2ccco2)c1=NC(=O)c1cccc(C)c1 the results were Sm TGR inh -31% and HCMV antiviral -3.

Screens deposited in PubChem by National Center for Advancing Translational Sciences (NCATS).
